Reference: PubChem BioAssay (NCI)
Where “and” joins values, the source holds several entries; their conditions need not be identical. Equal entries are not always repeated. About 83,000 compounds went through this panel and 20% of them were active in at least one assay; those are over-represented in the sample as a whole.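 Compound tested at a single concentration for 48 hours in 96-well plates; a percent growth value below 10 was scored as active.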 Calls of active or inactive are those of the source. Where a SMILES comes first, the peptide text is derived from it. [ ]: non-standard residue; d: D form. ξ: configuration not given here. ξV = CC(C)C(N)C(=O)O

System: M14 melanoma
Assay: NCI-60 one-dose screen, 48 h (100 = growth as untreated, 0 = no growth, -100 = all killed)
Details: 0.0025 µM
Protocol: Growth inhibition of the M14 human tumor cell line is measured as a screen for anti-cancer activity. Cells are grown in 96 well plates and exposed to the test compound for 48 hours. Compounds are tested at a single concentration, which is 10^-5 M for most compounds. The reported endpoint is percent growth (GI% or GIPRCNT), where numbers from 0 - 100% represent growth inhibition, and numbers from -100% - 0 represent cell death. For example, a value of 40 represents 60% growth inhibition. A value of 0 means no net growth occurred over the course of the experiment. A value of -40 indicates 40% of cells at the beginning of the experiment died by the end of the experiment. A value of -100 means all cells are dead at the end of the experiment.
NCI-60 Human Tumor Cell Lines Screen was performed using the standard one-dose NCI protocol, which is described in more detail at https://dtp.cancer.gov/discovery_development/nci-60/default.htm.
Compounds with GIPRCNT values below 10 were considered active. Activity score was based on GIPRCNT using the following formula: […]
Score is 0 for GIPRCNT values of 100 or above, 50 for GIPRCNT values of 0, and 100 for GIPRCNT values of -100.

SMILES | growth
COc1cccc2c1C(=O)c1c(O)c3c(c(O)c1C2=O)C[C@@](O)(C(=O)CO)C[C@@H]3OC1CC(N)C(O)C(C)O1 (stereo not given in full) | 90.9% (inactive)

Same assay, conditions: 1 µM

SMILES | growth
COc1cccc2c1C(=O)c1c(O)c3c(c(O)c1C2=O)C[C@@](O)(C(=O)CO)C[C@@H]3OC1CC(N)C(O)C(C)O1 (stereo not given in full) | 16.6% (inactive)

Same assay, conditions: 2.5 µM

SMILES | growth
COc1cccc2c1C(=O)c1c(O)c3c(c(O)c1C2=O)C[C@@](O)(C(=O)CO)C[C@@H]3OC1CC(N)C(O)C(C)O1 (stereo not given in full) | 50.9% (inactive)

Same assay, conditions: 10 µM

SMILES | growth
OCC(O)C(O)C(O)C(/C=N/Nc1ccccc1)=N/Nc1ccccc1 (stereo not given) | 87.5% (inactive)
Nc1nc(=S)c2ncn(C3OC(CO)C(O)C3O)c2[nH]1 (stereo not given) | 109% (inactive) and 15.5% (inactive)
CC[N+](CC)=c1ccc2nc3c(cc(N)c4ccccc43)oc-2c1 | -56.9% (active)
Cc1cc(NS(=O)(=O)c2ccc(N=Nc3cc(N=Nc4ccc(S(=O)(=O)Nc5cc(C)nc(C)n5)cc4)c4c(NC(=O)C(Cl)Cl)cccc4c3OC(=O)C(Cl)Cl)cc2)nc(C)n1 (tested in a mixture with another compound) | 113% (inactive) and 111% (inactive)
Nc1ccc2cc3ccc(N)cc3nc2c1 | 107% (inactive) and 12.6% (inactive)
COC(=O)C1=COC(C)C2C[n+]3ccc4c([nH]c5ccccc54)c3CC12 (stereo not given) | 107% (inactive) and 94% (inactive)
CC(C)C(NC(=O)CN)C(=O)O (stereo not given) (H-Gly-[ξV]-OH) | 105% (inactive) and 108% (inactive)
CC(C)(C)CC(C)(C)c1ccc(OCCO)cc1 | 112% (inactive)
O=c1ccn(C2CC(O)C(COC(c3ccccc3)(c3ccccc3)c3ccccc3)O2)c(=O)[nH]1 (stereo not given) | 81.4% (inactive)
O=C(O)COc1ccc(OCC(=O)O)cc1 | 20.7% (inactive)
CCCCCC(C)c1ccc(O)c(C)c1 (stereo not given) | 97.7% (inactive)
COc1ccc(CC(=O)c2ccc(O)cc2O)cc1 | 103% (inactive)
Oc1ccc(N=Nc2ccccn2)c(O)c1 | -6.58% (active)
OC(CN1CCCC2CCCCC21)c1cc2ccccc2c2ccccc12 (stereo not given) | -69.8% (active)
Clc1cc(Cl)c(Cl)nn1 | 93% (inactive)
CCN1/C(=C/C=C/C=C/c2sc3ccccc3[n+]2CC)Sc2ccccc21 | -81.7% (active)
NNc1c2ccccc2nc2ccccc12 | 66.4% (inactive)
CCCCCCCCCCCC[N+](C)(C)Cc1ccccc1 | 7.19% (active)

SMILES | growth
O=C(Nc1ccc(C(=O)O)c(O)c1)c1ccccc1 | 106% (inactive) and 99.6% (inactive)
O=C(/C=C/c1cccnc1)c1ccccc1 | 88.6% (inactive)
Cc1nc(N=C(N)N)nc2ccc3ccccc3c12 | 4.95% (active)
N=S(c1ccccc1[N+](=O)[O-])c1ccccc1[N+](=O)[O-] | 60.2% (inactive)
CC(=O)OCC(OC(C)=O)C(OC(C)=O)C(OC(C)=O)C(OC(C)=O)C(/C=N/Nc1ccccc1)=N/Nc1ccccc1 (stereo not given) | 82.3% (inactive)
CC1=CC(C)=Nc2ccc(Cl)cc2N1 | 102% (inactive)
O=C1NC(=O)c2cc([N+](=O)[O-])ccc21 | 118% (inactive)
O=C1C=CC(=CC=C2C=CN(CCCCCCCCCCCO)C=C2)C=C1 | 45.4% (inactive)
NNc1ccc2ccccc2c1 | 89.6% (inactive) and 96.8% (inactive)
CS(=O)(=O)OC1CC(n2ccc(=O)[nH]c2=O)OC1COC(c1ccccc1)(c1ccccc1)c1ccccc1 (stereo not given) | 88.7% (inactive)
Nc1c2ccccc2nc2ccccc12 | 7.24% (active) and 34.6% (inactive) and 42.3% (inactive)
CCCCCCCCCCCCSC(=NC)NC | -19.2% (active) and 60.6% (inactive)
CN(C)C(=S)SC(=S)N(C)C | 90.5% (inactive) and 93% (inactive)
O=C(/C=C/c1ccccn1)c1ccccc1 | 42.1% (inactive)
CC(=O)Nc1cc(C)ccc1C | 101% (inactive)
CCO/C=C1\SC(=S)N(c2cccc(O)c2)C1=O | 105% (inactive)
CO[C@H](C(=O)[C@@H](O)[C@@H](C)O)[C@@H]1Cc2cc3cc(OC4CC(OC5CC(O)C(O)C(C)O5)C(O)C(C)O4)c(C)c(O)c3c(O)c2C(=O)[C@H]1OC1CC(OC2CC(OC3CC(C)(O)C(O)C(C)O3)C(O)C(C)O2)C(O)C(C)O1 (stereo not given in full) | -71.5% (active)
COC1OCC(O)C(O)C1O (stereo not given) | 101% (inactive)

Same assay, conditions: 100 µM

SMILES | growth
O=c1ccn(C2CC(O)C(COC(c3ccccc3)(c3ccccc3)c3ccccc3)O2)c(=O)[nH]1 (stereo not given) | 52.5% (inactive)
